From PubChem BioAssay (NCI)
About 83,000 compounds went through this panel and 20% of them were active in at least one assay; those are over-represented in the sample as a whole.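 Negative percent growth values reflect cell death: -40 means 40% of the cells present at the start died, and -100 means all died.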 Values without a mark were called inactive. Active and inactive are the calls of the source. The calls were made as follows: active = growth percent below 10; inactive = the rest.

Tested on: NCI-H23 lung
Assay: NCI-60 one-dose screen, 48 h (100 = growth as untreated, 0 = no growth, -100 = all killed)
Conditions: 10 µM unless noted

Row | SMILES | growth
1 | Cn1cc(-c2ccc3c(Nc4cccc(NC(=O)Nc5cccc(F)c5)c4)ncnc3c2)cn1 | 47.1%
2 | CC(C)(C)n1cc(-c2ccnc(NCCNS(=O)(=O)c3ccc(C(F)(F)F)cc3)c2)c(-c2ccccc2)n1 | 83%
3 | Cc1nn(C)c2ncnc(Nc3ccccc3Br)c12 | 101%
4 | COc1ccc(C(=O)C2OC3=C(C(=O)CC(C)(C)C3)C2c2cccc(Oc3ccccc3)c2)cc1 (stereo not drawn) | 97%
5 | O=C(Nc1ccc2[nH]ncc2c1)c1csc(Nc2ccccc2)n1 | 47.3%
6 | c1ccc(-c2cn3nc(-c4c[nH]c5ccccc45)sc3n2)cc1 | 87.6%
7 | COc1cc(OCc2cccc(-c3ccccc3)c2C)cc(OC)c1CN1CCCCC1C(=O)NCCOCCOCCN (stereo not drawn) | 86.8%
8 | COc1cc(OC)cc(C(=O)Nc2cnc(Nc3ccc(N4CCOCC4)nc3)nc2Oc2ccc(C(F)(F)F)cc2)c1 | 82%
9 | Cc1ccc(-c2nc(C#N)c(S(=O)(=O)n3nc(C)cc3N)o2)cc1 | 90.7%
10 | CCN1CCN(CCOc2ccc(CNc3ccc4nc(CCC5CCCCC5)[nH]c4c3)cc2)CC1 | 75.6%
11 | COc1ccc(NC(=O)c2ccc(NC3=C(c4ccc(Cl)cc4)C(=O)NC3=O)cc2)cc1 | 85.3%
12 | CC(=O)OCCOc1cc(Cl)c(Cl)cc1Cl | 97.4%
13 | Oc1ccc(C(c2ccc(O)cc2)c2ccc(Cl)cn2)cc1 | -4.57% (active)
14 | CCCS(=O)(=O)Nc1cccc(Nc2ncnc3cc(NC(=O)CCl)ccc23)c1Cl | -52.2% (active)
15 | c1ccc2c(-c3cnn4cc(-c5ccc(N6CCNCC6)cc5)cnc34)ccnc2c1 | -13.7% (active)
16 | COc1ccc(C(=O)/C=C/c2ccc(C)cc2)cc1S(N)(=O)=O | 77.4%
17 | O=C(OCC(O)(CO)C(=O)NC12CC3CC(CC(C3)C1)C2)c1ccc(Cl)cc1 (stereo not drawn) | 97.6%
18 | O=C(Nc1cccc(Cn2c(=O)[nH]c3ccc(Oc4ncccn4)cc3c2=O)c1)c1cccc(Cl)c1 | 48.6%
19 | Cn1ccnc1C(=O)/C=C/c1ccc(C(=O)Nc2ccccc2F)cc1 | 27.4%
20 | O=C(Oc1ccccc1)c1cc(O)c(O)c(O)c1 | 72.3%

Row | SMILES | growth
21 | CN(C)CCOc1ccc(/C(=C(/CCCCCCCCCC[P+](c2ccccc2)(c2ccccc2)c2ccccc2)c2ccccc2)c2ccccc2)cc1 | -83.2% (active)
22 | Clc1nc(N2CCC[N+]3(CC2)CC[N+]2(CCCNCC2)CC3)nc(N2CCC[N+]3(CC2)CC[N+]2(CCCNCC2)CC3)n1 (stereo not drawn) | 89.2%
23 | Clc1ccc(C2=Nn3c(nnc3-c3cc(Cl)cc(Cl)c3Cl)SC2)cc1 | 65.8%
24 | COc1ccc(C(=O)/C=C/Nc2cc(-c3ccccc3)nn2-c2ccccc2)cc1 | 90%
25 | COc1cc(C2=Nc3c(N)nc(N)nc3NC(c3cccc(Nc4ccnc5cc(C(F)(F)F)ccc45)c3)C2)cc(OC)c1OC (stereo not drawn) | 79.5%
26 | CC(=O)O[C@H]1CC[C@@]2(C)C(=CC[C@@H]3[C@@H]2CC[C@]2(C)C(Cl)=C(c4nc5ccc(Cl)cn5c4NC(C)(C)C)C[C@@H]32)C1 | 88.1%
27 | COc1ccc(C2=NN3C(C2)c2cc(Br)ccc2OC3c2ccncc2)cc1 (stereo not drawn) | 81.8%
28 | COc1cc(-c2c(-c3ccccc3)c[nH]c2C(=O)NCCCO)c(OC)c2c1OCO2 | 96.3%
29 | CC(C)(C)c1ccc(C(=O)Nc2sc3c(c2C#N)CCC(=O)C3)cc1 | 5.23% (active)
30 | COc1ccc(Nc2nccc(Nc3ccc4[nH]ncc4c3)n2)cc1 | 40.3%
31 | COc1ccc(-c2nc(SCCC(C)C)nc(N/N=C(/C)c3ccc(N)cc3)c2C#N)cc1 | 92.9%
32 | Nc1cc(-c2ccc(Cl)cc2)nn1-c1nc(-c2ccc(Br)cc2)cs1 | 100%
33 | FC(F)(F)c1cc(N2CCCCC2)nc(NCCCNc2ccnc3cc(Cl)ccc23)n1 | 27.2%
34 | CCOC(=O)C1=C(c2ccccc2)N=C2SC=C(c3cccc([N+](=O)[O-])c3)N2C1c1ccc(O)cc1 (stereo not drawn) | 96.5%
35 | COc1ccccc1-c1nc2ccc3[nH]ncc3c2c2c1CCCC2 | 69%
36 | C=C(C)Cn1c(SCC(=O)c2cccs2)nc2sc3c(c2c1=O)CCCC3 | 72.8%
37 | COC(=O)c1nc(-c2ccccc2)oc1S(=O)(=O)N1CCN(c2ccc(OC)cc2)CC1 | 89.1%
38 | CCN(CC)CCCNc1cc(OC)cc2cccnc12 | 99.3%
39 | CC(C)n1nc(-c2ccc3oc(N)nc3c2)c2c(N)ncnc21 | 2.3% (active)

Tested on: NCI-H226 lung
Assay: as above
Conditions: 10 µM unless noted

Row | SMILES | growth
40 | Cn1cc(-c2ccc3c(Nc4cccc(NC(=O)Nc5cccc(F)c5)c4)ncnc3c2)cn1 | 67.8%
41 | CC(C)(C)n1cc(-c2ccnc(NCCNS(=O)(=O)c3ccc(C(F)(F)F)cc3)c2)c(-c2ccccc2)n1 | 89.4%
42 | Cc1nn(C)c2ncnc(Nc3ccccc3Br)c12 | 96.3%
43 | COc1ccc(C(=O)C2OC3=C(C(=O)CC(C)(C)C3)C2c2cccc(Oc3ccccc3)c2)cc1 (stereo not drawn) | 86.9%
44 | O=C(Nc1ccc2[nH]ncc2c1)c1csc(Nc2ccccc2)n1 | 67.2%
45 | c1ccc(-c2cn3nc(-c4c[nH]c5ccccc45)sc3n2)cc1 | 77.3%
46 | COc1cc(OCc2cccc(-c3ccccc3)c2C)cc(OC)c1CN1CCCCC1C(=O)NCCOCCOCCN (stereo not drawn) | 86.4%
47 | COc1cc(OC)cc(C(=O)Nc2cnc(Nc3ccc(N4CCOCC4)nc3)nc2Oc2ccc(C(F)(F)F)cc2)c1 | 39.9%
48 | Cc1ccc(-c2nc(C#N)c(S(=O)(=O)n3nc(C)cc3N)o2)cc1 | 94.1%
49 | CCN1CCN(CCOc2ccc(CNc3ccc4nc(CCC5CCCCC5)[nH]c4c3)cc2)CC1 | 38.9%
50 | COc1ccc(NC(=O)c2ccc(NC3=C(c4ccc(Cl)cc4)C(=O)NC3=O)cc2)cc1 | 84.4%
51 | CC(=O)OCCOc1cc(Cl)c(Cl)cc1Cl | 101%
52 | Oc1ccc(C(c2ccc(O)cc2)c2ccc(Cl)cn2)cc1 | -31% (active)
53 | CCCS(=O)(=O)Nc1cccc(Nc2ncnc3cc(NC(=O)CCl)ccc23)c1Cl | -18.3% (active)
54 | c1ccc2c(-c3cnn4cc(-c5ccc(N6CCNCC6)cc5)cnc34)ccnc2c1 | -54.8% (active)
55 | COc1ccc(C(=O)/C=C/c2ccc(C)cc2)cc1S(N)(=O)=O | 83%
56 | O=C(OCC(O)(CO)C(=O)NC12CC3CC(CC(C3)C1)C2)c1ccc(Cl)cc1 (stereo not drawn) | 89.1%
57 | O=C(Nc1cccc(Cn2c(=O)[nH]c3ccc(Oc4ncccn4)cc3c2=O)c1)c1cccc(Cl)c1 | 68.6%
58 | Cn1ccnc1C(=O)/C=C/c1ccc(C(=O)Nc2ccccc2F)cc1 | 50.7%
59 | O=C(Oc1ccccc1)c1cc(O)c(O)c(O)c1 | 89.8%

Row | SMILES | growth
60 | CN(C)CCOc1ccc(/C(=C(/CCCCCCCCCC[P+](c2ccccc2)(c2ccccc2)c2ccccc2)c2ccccc2)c2ccccc2)cc1 | -53.2% (active)
61 | Clc1nc(N2CCC[N+]3(CC2)CC[N+]2(CCCNCC2)CC3)nc(N2CCC[N+]3(CC2)CC[N+]2(CCCNCC2)CC3)n1 (stereo not drawn) | 68.4%
62 | Clc1ccc(C2=Nn3c(nnc3-c3cc(Cl)cc(Cl)c3Cl)SC2)cc1 | 75.3%
63 | COc1ccc(C(=O)/C=C/Nc2cc(-c3ccccc3)nn2-c2ccccc2)cc1 | 79.8%
64 | COc1cc(C2=Nc3c(N)nc(N)nc3NC(c3cccc(Nc4ccnc5cc(C(F)(F)F)ccc45)c3)C2)cc(OC)c1OC (stereo not drawn) | 89.5%
65 | CC(=O)O[C@H]1CC[C@@]2(C)C(=CC[C@@H]3[C@@H]2CC[C@]2(C)C(Cl)=C(c4nc5ccc(Cl)cn5c4NC(C)(C)C)C[C@@H]32)C1 | 92.3%
66 | COc1ccc(C2=NN3C(C2)c2cc(Br)ccc2OC3c2ccncc2)cc1 (stereo not drawn) | 92.7%
67 | COc1cc(-c2c(-c3ccccc3)c[nH]c2C(=O)NCCCO)c(OC)c2c1OCO2 | 95%
68 | CC(C)(C)c1ccc(C(=O)Nc2sc3c(c2C#N)CCC(=O)C3)cc1 | 15.4%
69 | COc1ccc(Nc2nccc(Nc3ccc4[nH]ncc4c3)n2)cc1 | 28.1%
70 | COc1ccc(-c2nc(SCCC(C)C)nc(N/N=C(/C)c3ccc(N)cc3)c2C#N)cc1 | 88.9%
71 | Nc1cc(-c2ccc(Cl)cc2)nn1-c1nc(-c2ccc(Br)cc2)cs1 | 96.3%
72 | FC(F)(F)c1cc(N2CCCCC2)nc(NCCCNc2ccnc3cc(Cl)ccc23)n1 | 73.6%
73 | CCOC(=O)C1=C(c2ccccc2)N=C2SC=C(c3cccc([N+](=O)[O-])c3)N2C1c1ccc(O)cc1 (stereo not drawn) | 96.8%
74 | COc1ccccc1-c1nc2ccc3[nH]ncc3c2c2c1CCCC2 | 81.4%
75 | C=C(C)Cn1c(SCC(=O)c2cccs2)nc2sc3c(c2c1=O)CCCC3 | 58.3%
76 | COC(=O)c1nc(-c2ccccc2)oc1S(=O)(=O)N1CCN(c2ccc(OC)cc2)CC1 | 91.5%
77 | CCN(CC)CCCNc1cc(OC)cc2cccnc12 | 92.7%
78 | CC(C)n1nc(-c2ccc3oc(N)nc3c2)c2c(N)ncnc21 | -28.2% (active)
